HT1080 IDH1KD tx – kills HT-1080 cells with IDH1 knockdown; Potency, µM (titrated, usually from 46.1 µM), for the others: at the highest dose activity, negative = toxicity, hits mostly cytotoxic; AID 686971; HT-1080 IDH1 knockdown viability, ATP luminescence, 48 h; 360,000 compounds, 2% hits;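 further: potency means the concentration at half of the fitted maximal effect; 0% = DMSO wells and -100% = cell-free medium wells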
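% activity derives from luminescence (CellTiter-Glo), normalised to DMSO and no-cell wells. HT-1080-IDH1KD cells, 750/well, had 48 h compound exposure at 37 °C.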
ALOX12 inh – blocks human arachidonate 12S-lipoxygenase. Potency, µM (doses to about 108 µM), inactives show top-dose activity change, negative = inhibition, usual class: inhibitors. 580,000 compounds, 1.1% hits. AID 1671190. purified 12hLO, xylenol orange hydroperoxide absorbance. P18054; further: potency means the concentration at half of the fitted maximal effect
Target sequence (P18054 whole entry, looked up): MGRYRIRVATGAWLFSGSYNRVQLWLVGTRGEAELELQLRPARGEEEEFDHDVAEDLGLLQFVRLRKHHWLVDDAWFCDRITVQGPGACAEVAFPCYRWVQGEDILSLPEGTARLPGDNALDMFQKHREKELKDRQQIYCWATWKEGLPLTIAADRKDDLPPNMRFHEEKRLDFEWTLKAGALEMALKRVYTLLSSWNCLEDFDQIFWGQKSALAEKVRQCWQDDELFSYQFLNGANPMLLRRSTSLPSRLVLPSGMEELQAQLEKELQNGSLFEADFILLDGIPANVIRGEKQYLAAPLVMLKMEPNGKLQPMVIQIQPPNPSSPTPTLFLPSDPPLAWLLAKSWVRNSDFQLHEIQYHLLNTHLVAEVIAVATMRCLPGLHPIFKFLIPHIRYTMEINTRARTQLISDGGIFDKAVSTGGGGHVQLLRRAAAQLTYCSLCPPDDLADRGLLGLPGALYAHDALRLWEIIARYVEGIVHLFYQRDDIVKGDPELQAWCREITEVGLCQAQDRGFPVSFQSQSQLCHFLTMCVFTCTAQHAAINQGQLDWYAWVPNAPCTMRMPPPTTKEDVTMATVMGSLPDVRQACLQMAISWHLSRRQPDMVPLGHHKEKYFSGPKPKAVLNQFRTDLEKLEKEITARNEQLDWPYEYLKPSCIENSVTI
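Purified human 12hLO at 150 nM in 25 mM Hepes, 0.01% Triton X-100, pH 7.0, preincubated 15 min at room temperature with compound. Reaction started with 40 uM arachidonic acid, 30 min at room temperature. Hydroperoxide measured by Fe-xylenol orange, 573/405 nm absorbance ratio.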
IL-1B inflam inh – inhibitors of inflammasome signaling (IL-1 beta secretion) | THP-1 LPS/ATP IL-1B secretion, AlphaLISA, 16 h; active compounds read low | activity change, % at 57.5 µM | 360,000 compounds, 4.7% hits | AID 743279; in the data active means activity change below about -50%; inconclusive means mostly about -30% to -49%
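THP-1 cells pretreated 1 hr with compounds (up to 57.5 uM final), then stimulated with LPS (250 ng/mL final) plus ATP (1.25 mM final); secreted IL-1B measured by AlphaLISA after 16 hr, decreased signal indicating inhibition.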
TDP1 cell noCPT – qHTS for Inhibitors of human tyrosyl-DNA phosphodiesterase 1 (TDP1): qHTS in cells in absence of CPT; DT40 Tdp1-/- hTDP1 cells, no CPT, ATP luminescence, 48 h; Potency, µM (titrated, usually from 46.2 µM), inactives show at the top dose activity change, negative = growth inhibition, usual class: inhibitors; 420,000 compounds, 15% hits; AID 686978, 2013; further: potency means the concentration at half of the fitted maximal effect; nearly all actives have a fitted effect of over 55% in size
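Stably hTDP1-transfected Tdp1-null chicken DT40 cells were treated with library compounds minus camptothecin and grown for at least 48 hr at 37 °C, after which cellular ATP was quantified by luminescence.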
DT40 TDP1 CPT – growth inhibition of DT40 Tdp1-/-;hTDP1 cells with camptothecin (screen for TDP1 inhibitors) | chicken DT40 Tdp1-/-;hTDP1 cells + 20 nM CPT, ATP luminescence, 48 h | Potency, µM (doses to about 46.2 µM), for inactives: top-dose activity change, negative = growth inhibition, hits mostly inhibitors | 420,000 compounds, 12% hits | AID 686979; further: potency means the concentration at half of the fitted maximal effect; nearly all actives have a fitted effect of over 55% in size
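Chicken DT40 Tdp1-/- cells stably complemented with human TDP1 were seeded at 400 cells/well in medium containing 20 nM camptothecin, exposed to pin-transferred compounds, and grown at 37 °C for at least 48 hr. Viability was read as ATP luminescence.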
HT1080-NT tox – kills 2HG-producing HT-1080-NT fibrosarcoma cells; 360,000 compounds, 1.6% hits; Potency, µM (top dose mostly 46.1 µM), for inactives: at the top dose activity, negative = less viability, usual class: cytotoxic; HT-1080-NT fibrosarcoma viability, CellTiter-Glo ATP luminescence, 48 h;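 further: NT is the 2HG producing partner of a matched IDH1 knockdown line; potency means the concentration at half of the fitted maximal effect; 0% = DMSO-treated cells and -100% = media-only wells without cells; nearly all actives have a fitted effect of over 55% in size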
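HT-1080-NT; 750 cells/well; 5% FBS RPMI; 48 h compound, 37 degrees C; CellTiter-Glo luminescence; curve fitting and curve-class assignment.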
* marks the source's active call; other numbers are inactive results; i = inactive; ? = inconclusive; / = not tested or not shown; [ ] = dose if it differs, or a comment. Many of the other results were omitted from the sample, so hits are more common in it than they were. Unless noted, the call rests on the fitted dose curve; in most records, active means well fitted curve in the direction sought with a large enough effect; inconclusive means small, poorly fitted or top-dose-only effect, or another doubt; inactive means no such curve, though single readings can be large; an effect the other way counts as inactive or inconclusive. Unless noted, on the % scale 0 is the no-effect control and ±100 the full control effect.

SMILES	HT1080 IDH1KD tx	ALOX12 inh	IL-1B inflam inh	TDP1 cell noCPT	DT40 TDP1 CPT	HT1080-NT tox
Cc1ccccc1S(=O)(=O)Cc1ccc(C(=O)N2CCN(c3ccc(F)cc3)CC2)o1	-26%	-12%	1	?	16µM*	-22%
Cc1cccc(-n2ccnc2SCC(=O)Nc2ccc(F)cc2F)c1C	/	-7%	/	21µM*	16µM*	/
O=C(O)C/C(=C/c1ccccc1OC(F)F)c1nc2ccccc2s1	/	6%	/	/	/	/
COc1ccc(CN(C)Cc2c(O)ccc3ccccc23)cc1	1%	10µM*	-21	-2%	?	0%
Cc1ccc(Cl)cc1N1CCN(C(=O)c2cnc(N3CCOCC3)c3ccccc23)CC1	/	0%	/	6.5µM*	5.8µM*	/
CCCc1ccc(OCc2nc(-c3ccc(NC(=O)c4ccco4)cc3)no2)cc1	?	0%	32	?	?	?
COc1cc(CNc2ncnc3c2ncn3[C@H]2CN(Cc3ccc(F)cc3)C[C@@H](CO)O2)cc(OC)c1OC	3%	-1%	0	?	21µM*	19%
Cc1cccc(N2CCN(C(=O)CCc3nnc4n(CC(C)C)c(=O)c5ccccc5n34)CC2)c1C	/	-25%	/	?	-21%	/
Cc1cc(/C=C2/NC(=O)NC2=O)c(C)n1-c1ccc(N2CCOCC2)cc1	26%	2%	0	?	?	10%
OCCC1CN(CCCc2ccccc2)CCN1Cc1ccc(F)cc1 (centres undefined)	-4%	10%	-16	-25%	0%	-10%
Cc1nn(Cc2ccc(Cl)cc2Cl)c(C)c1NC(=O)C1C2CCC(O2)C1C(=O)O (centres undefined)	-27%	?	-8	15µM*	?	-3%
NS(=O)(=O)c1ccc(NC(=O)c2cccc3cc4ccccc4nc23)cc1	?	-7%	?	5.2µM*	5.8µM*	4%
CC(NCc1cccc(Oc2nnnn2-c2ccccc2)c1)c1ccccc1 (centres undefined)	/	-23%	/	/	/	/
CSc1ccc(/C=C/C(=O)Nc2ccccc2-c2cccs2)cc1	/	-6%	/	/	/	/
COc1cc(/C=N/NC(=O)c2ccc(-n3cccc3)cc2)ccc1O	-13%	11%	-69*	?	?	1%
O=C(NNC(=O)c1ccccc1O)c1cc2ccccc2o1	-11%	?	99	23µM*	?	-14%
O=C1CN(c2ccccc2F)C(=O)CN1c1ccccc1F	14%	-4%	5	-11%	-1%	7%
N#Cc1ccc(CN2CCC(c3ccnn3CCO)CC2)c(F)c1	/	31%	/	/	/	/
Cc1noc(/C=C/c2ccccc2F)c1S(=O)(=O)N1CCC(C(=O)N2CCN(C)CC2)CC1	?	-1%	0	?	?	?
CCOC(=O)c1c(NC(=O)C(=O)N/N=C/c2ccccc2OC)sc2c1CCCCC2	1%	26%	8	-19%	?	-2%
CC(Sc1nnc(Cc2cccs2)n1C1CCCCC1)C(=O)NCc1ccco1 (centres undefined)	8%	36%	-3	15µM*	15µM*	9%
COc1cccc(C(=O)N2CCN(c3nc4cc(C)cc(C)c4cc3C#N)CC2)c1	7%	?	-22	16µM*	23µM*	8%
COc1cc(OC)c(NC(=O)CCn2ccn3nc4c(c3c2=O)CCCC4)cc1Cl	/	51%	/	/	/	/
CCC(C)(C)C1CCc2[nH]nc(C(=O)NC(C)C)c2C1 (centres undefined)	3%	0%	-18	21µM*	?	6%
COCCCNC(=O)C(NC(=O)c1ccc(OC)cc1)C1CCN(C(=O)c2cccc(OC)c2)CC1 (centres undefined)	/	35%	/	/	/	/
SMILES	HT1080 IDH1KD tx	ALOX12 inh	IL-1B inflam inh	TDP1 cell noCPT	DT40 TDP1 CPT	HT1080-NT tox
Cn1cnc(C(=O)N2CCC3(CC2)CC(N(Cc2ccccc2)C2CC2)CCO3)c1 (centres undefined)	/	27%	/	/	/	/
COc1ccc(C(C(=O)NC2CCCCC2)N(Cc2cccs2)C(=O)Cc2c[nH]c3ccccc23)cc1 (centres undefined)	?	-8%	-59*	18µM*	4.6µM*	?
COc1cc(C(=O)N2CCC(C(=O)Nc3cccc(C(C)=O)c3)CC2)cc(OC)c1OC	0%	-4%	-6	?	?	1%
COC(=O)C1=CN(c2ccc(C(C)(C)C)cc2)C(N)=C(C#N)C1c1cccc2ccccc12 (centres undefined)	?	?	7	13µM*	15µM*	?
CN1c2cccnc2CN(Cc2cccc(Cl)c2)CC[C@H]1CO	/	81%[176 µM]	/	/	/	/
Cc1ccc(S(=O)(=O)N2CCN(C(C)C(=O)NCC(C)c3ccccc3)CC2)cc1 (centres undefined)	19%	-15%	-9	23µM*	?	5%
Clc1ccc(-c2nnc3sc(-c4ccc(Br)o4)nn23)cc1	10%	0%	-7	-29%	?	13%
CC1(c2cccc(Br)c2)NC(=O)N(CC(=O)Nc2ccc(N3CCCCC3)cc2)C1=O (centres undefined)	?	-28%	-9	13µM*	?	-26%
COc1ccc(C2=NOC(C(=O)N3CCN(c4ccc(F)cc4)CC3)C2)cc1OC (centres undefined)	/	-14%	/	/	/	/
Cn1c(=O)n(C)c2cc(N3CCOCC3)c(NS(=O)(=O)c3ccc(C(C)(C)C)cc3)cc21	/	-13%	/	4.1µM*	7.3µM*	/
Clc1ccc(SCCOCCN2CCOCC2)cc1	-1%	-12%	-2	?	-28%	0%
CCc1c(C)sc(NC(=O)c2cccc(F)c2)c1C#N	/	5%	/	/	/	/
CCC(C)NC(=O)Cn1c(-c2ccccc2)cc2ccccc21 (centres undefined)	/	-21%	/	/	/	/
Cc1ccc(S(=O)(=O)Nc2ccc3c(c2)c2c(n3S(=O)(=O)c3ccc(C)cc3)CCCC2=O)cc1	-15%	-29%	25	8.2µM*	5.8µM*	-5%
CCc1nc2c(OCc3ccccc3OC)cccn2c1N(C)C(=O)C(C)C	2%	5%	35	?	?	2%
O=S(=O)(c1ccccc1)N1CCN(c2nc(-c3cccnc3)nc3ccccc23)CC1	-6%	-20%	43	21µM*	?	-2%
COc1ccc(C2=C(Nc3ccc(C)cc3)c3ccccc3C2=O)cc1	18%	5%	2	?	5.2µM*	1%
